Several values for one entry are separate records, joined by “and”; a condition that tells them apart may be missing. Equal values may be shown once. About 83,000 compounds went through this panel and 20% of them were active in at least one assay; those are over-represented in the sample as a whole.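 Assay: single dose, 48 h. Readout: percent growth (0 = no net growth; negative = cell death). Active: <10.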 Activity calls are given as the source filed them.
system: NCI/ADR-RES ovarian; experiment: NCI-60 one-dose screen, 48 h (100 = growth as untreated, 0 = no growth, -100 = all killed); settings: 10 µM
Protocol: Growth inhibition of the NCI/ADR-RES human […] tumor cell line is measured as a screen for anti-cancer activity. Cells are grown in 96 well plates and exposed to the test compound for 48 hours. Compounds are tested at a single concentration, which is 10^-5 M for most compounds. The reported endpoint is percent growth (GI% or GIPRCNT), where numbers from 0 - 100% represent growth inhibition, and numbers from -100% - 0 represent cell death. For example, a value of 40 represents 60% growth inhibition. A value of 0 means no net growth occurred over the course of the experiment. A value of -40 indicates 40% of cells at the beginning of the experiment died by the end of the experiment. A value of -100 means all cells are dead at the end of the experiment.
NCI-60 Human Tumor Cell Lines Screen was performed using the standard one-dose NCI protocol, which is described in more detail at https://dtp.cancer.gov/discovery_development/nci-60/default.htm.
Compounds with GIPRCNT values below 10 were considered active. Activity score was based on GIPRCNT using the following formula: […]
Score is 0 for GIPRCNT values of 100 or above, 50 for GIPRCNT values of 0, and 100 for GIPRCNT values of -100.

SMILES	growth
CC(C)(C)c1cc(NC(=O)Cc2ccc(-c3cnc4cc(-c5cnn(CCN6CCOCC6)c5)ccc4n3)cc2)no1	12.8% (inactive)
CC1(C)OB(c2ccc(Cn3cc(F)c(=O)[nH]c3=O)cc2)OC1(C)C	102% (inactive)
COc1ccc(Cl)cc1C(=O)NCCc1ccc(S(=O)(=O)NC(=O)NC2CCCCC2)cc1	103% (inactive) and 107% (inactive)
CC#C[C@]1(O)CC[C@H]2[C@@H]3CCC4=CC(=O)CCC4=C3[C@@H](c3ccc4c(c3)OCO4)C[C@@]21C	76.7% (inactive)

same assay, conditions: 10 µM unless noted

SMILES	growth
CC(C)Oc1ccc2cc(-c3nn(CC4CCNCC4)c4ncnc(N)c34)ccc2c1	94.7% (inactive) and 64.2% (inactive)
Cc1ncsc1CCO	108% (inactive) and 102% (inactive)
C[N+](C)(C)CN1C(=O)c2ccccc2C1=O	112% (inactive)
O=S1(=O)CC(Br)C(Br)C1 (stereo not given)	68.5% (inactive) and 110% (inactive)
COc1cc2nc(N3CCN(C(=O)C4COc5ccccc5O4)CC3)nc(N)c2cc1OC (stereo not given)	93.9% (inactive) and 97.6% (inactive) and 110% (inactive)
CC(C(=O)O)n1cc(C#N)c(=O)[nH]c1=O (stereo not given)	106% (inactive)
CC(CN=Cc1ccccc1O)N=Cc1ccccc1O (stereo not given)	105% (inactive) and 101% (inactive)
Cn1c(=O)c2[nH]c(CCCCCCCCc3nc4ccccc4[nH]3)nc2n(C)c1=O	87.6% (inactive) and 94.4% (inactive)
CCOC(=O)C(CNc1ccccc1)C(=O)OCC	103% (inactive)
CCN1CCN(CCNc2nccc(-c3c(-c4cccc(O)c4)nc4sccn34)n2)S1(=O)=O	102% (inactive) and 103% (inactive)
O=C(/C=C/c1ccccn1)c1ccccc1O	73.9% (inactive) and 93.4% (inactive)
CCOC(=O)Nc1ccc2c(c1)/C(=N\NC(N)=S)c1ccccc1-2	29.5% (inactive) and 45.6% (inactive)
O=C(N/N=C/c1cccc2ccccc12)C1CC1	115% (inactive) and 97.8% (inactive)
CC1CCCC(=O)O1 (stereo not given)	103% (inactive) and 99.8% (inactive)
CC1=C(/C=C/C(C)=C/C=C/C(C)=C/C(=O)Nc2ccc(O)cc2)C(C)(C)CCC1	39.1% (inactive)
CCN(CC)CCOc1ccc(/C=N/Nc2nc3c([nH]2)c(=O)n(C)c(=O)n3C)cc1	118% (inactive) and 106% (inactive)

SMILES	growth
O=C(Nc1cccc(-n2ccc3c(NC(=O)c4ccccc4)nccc32)c1)c1ccc(Cl)c(C(F)(F)F)c1	-33% (active) and 58.4% (inactive)
O=C(c1ccc(Cl)cc1)C(NCCO)c1ccc(Cl)cc1 (stereo not given)	98.1% (inactive) and 98% (inactive)
CCOc1ccc2cc(-c3nn(CC4CCNCC4)c4ncnc(N)c34)ccc2c1	99.5% (inactive) and 93.5% (inactive)
NS(=O)(=O)c1cc2c(cc1Cl)NC(C(Cl)Cl)NS2(=O)=O (stereo not given)	101% (inactive) and 108% (inactive)
CC(O)(CC(=O)CC(=O)c1ccccc1)c1ccccc1 (stereo not given)	83.1% (inactive) and 72.9% (inactive)
CC(C)Cc1ccc(C(C)C(=O)NCc2ccc(Cn3c(=O)sn(CCCCl)c3=O)cc2)cc1 (stereo not given)	99.4% (inactive) and -32.1% (active)
CN(C)CCCNC1=C(Cl)C(=O)c2ccccc2C1=O	103% (inactive) and 78.7% (inactive)
CCNC(=O)Nc1ccc(-c2nc3c(c(N4CCOC[C@@H]4C)n2)CCN(C2COC2)C3)cc1	90.4% (inactive) and 12.4% (inactive)
CN1C(=O)C(N=Nc2ccc([N+](=O)[O-])cc2)SC1=S (stereo not given)	45.7% (inactive) and 15.5% (inactive)
O=C1C2=C(C(=O)c3ccccc31)C(O)(S(=O)(=O)O)C(O)(S(=O)(=O)O)C1N=CC=CC21 (stereo not given)	11.3% (inactive)
CC1=C(/C=C/C(C)=C/C=C/C(C)=C/C=N/NC(=S)NC(=S)N/N=C/C=C(C)/C=C/C=C(C)/C=C/C2=C(C)CCCC2(C)C)C(C)(C)CCC1	-34% (active) and -58.9% (active)
NC(=O)NO	99.4% (inactive) and 87.4% (inactive)
O=Nc1ccc(O)cc1	89.3% (inactive) and 84.6% (inactive)
COc1cc(C(=O)c2ccc3c(c2)OCO3)cc(OC)c1OC	10.9% (inactive) and 25% (inactive)
CCCCCn1sc(=O)n(Cc2ccc(CNC(=O)C(C)c3ccc(CC(C)C)cc3)cc2)c1=O (stereo not given)	99.8% (inactive) and -17.6% (active)
Cc1ccc(S(=O)(=O)NCN2C(=O)c3ccccc3C2=O)cc1	110% (inactive)

same assay, conditions: 30 µM

SMILES	growth
CC(C)(C)c1cc(NC(=O)Cc2ccc(-c3cnc4cc(-c5cnn(CCN6CCOCC6)c5)ccc4n3)cc2)no1	16.9% (inactive)

same assay, conditions: 50 µM

SMILES	growth
CC1(C)OB(c2ccc(Cn3cc(F)c(=O)[nH]c3=O)cc2)OC1(C)C	94.1% (inactive)

same assay, conditions: 100 µM

SMILES	growth
COc1ccc(Cl)cc1C(=O)NCCc1ccc(S(=O)(=O)NC(=O)NC2CCCCC2)cc1	76.6% (inactive)
CC#C[C@]1(O)CC[C@H]2[C@@H]3CCC4=CC(=O)CCC4=C3[C@@H](c3ccc4c(c3)OCO4)C[C@@]21C	-15.3% (active)

Reference: PubChem BioAssay (NCI)
